The record followed here is PMC7862700, “An all-to-all approach to the identification of sequence-specific readers for epigenetic DNA modifications on cytosine”.

What all share (experiment): DAPPL (digital affinity profiling via proximity ligation, sequencing); 10 mM Tris-HCl pH 7.5, 50 mM NaCl, 1 mM DTT, 4% glycerol, room temperature, 30 min; GST-TFs on glutathione beads, 16-mer random dsDNA library, 0.1% formaldehyde crosslink after washing; high values mean tight binding
What all share (details): protein: recombinant; tags: N-terminal GST; dsDNA, one strand shown

One test addresses T1, ELK1 (Homo sapiens, UniProt P19419 1-428).
T1 sequence: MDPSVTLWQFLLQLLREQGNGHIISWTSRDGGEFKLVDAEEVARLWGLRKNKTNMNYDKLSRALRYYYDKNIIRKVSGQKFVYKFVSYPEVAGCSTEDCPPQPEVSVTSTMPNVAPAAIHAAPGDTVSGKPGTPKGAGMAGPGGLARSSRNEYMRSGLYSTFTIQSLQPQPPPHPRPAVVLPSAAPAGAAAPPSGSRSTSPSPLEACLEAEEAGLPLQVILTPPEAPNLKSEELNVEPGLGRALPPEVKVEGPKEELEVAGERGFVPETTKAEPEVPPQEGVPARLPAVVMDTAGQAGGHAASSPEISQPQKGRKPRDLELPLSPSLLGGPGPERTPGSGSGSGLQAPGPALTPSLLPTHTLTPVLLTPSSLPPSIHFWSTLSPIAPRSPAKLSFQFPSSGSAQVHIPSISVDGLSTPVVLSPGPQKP
Put shortly: (§1)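 Beads coated with glutathione captured GST-fused human transcription factors that had been expressed in yeast, and the factors were then given DNA barcodes and pooled with a tag-only sample. The pools were incubated with 200 nmole of a random double-stranded 16-mer DNA library in Tris/NaCl/DTT/glycerol buffer for 30 min at room temperature, washed, crosslinked with 0.1% formaldehyde and proximity-ligated with BsaI/T4 ligase at 37 °C for 1 h. PCR amplification and Illumina NextSeq500 sequencing came last. Binding signal is each hexamer's read frequency for a factor divided by its frequency for the tag-only sample.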

For the next test, the target named is SPIB (Homo sapiens, UniProt Q01892 1-262). Put shortly:
as §1

A further test deals with ETV5 (Homo sapiens, UniProt P41161 1-510). In outline: as §1
Sequence of ETV5 (P41161 whole entry): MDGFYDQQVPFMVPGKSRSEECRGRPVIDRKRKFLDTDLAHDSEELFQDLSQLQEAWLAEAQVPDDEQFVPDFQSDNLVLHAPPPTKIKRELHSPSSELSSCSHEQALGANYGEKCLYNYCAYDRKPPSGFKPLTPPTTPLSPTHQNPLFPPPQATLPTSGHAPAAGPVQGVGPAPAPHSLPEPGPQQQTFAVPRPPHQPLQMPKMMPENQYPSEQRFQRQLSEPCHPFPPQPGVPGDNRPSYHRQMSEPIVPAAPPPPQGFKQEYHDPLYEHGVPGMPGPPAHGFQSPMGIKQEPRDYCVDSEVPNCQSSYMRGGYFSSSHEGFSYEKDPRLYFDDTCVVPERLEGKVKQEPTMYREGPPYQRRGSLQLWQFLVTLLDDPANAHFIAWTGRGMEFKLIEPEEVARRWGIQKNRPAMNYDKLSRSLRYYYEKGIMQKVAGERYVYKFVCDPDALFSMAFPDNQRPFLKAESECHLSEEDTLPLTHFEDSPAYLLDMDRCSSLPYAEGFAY
The target in the next test is ELF4 (Homo sapiens, UniProt Q99607 1-663). Put shortly: as §1
Sequence of ELF4 (Q99607 whole entry): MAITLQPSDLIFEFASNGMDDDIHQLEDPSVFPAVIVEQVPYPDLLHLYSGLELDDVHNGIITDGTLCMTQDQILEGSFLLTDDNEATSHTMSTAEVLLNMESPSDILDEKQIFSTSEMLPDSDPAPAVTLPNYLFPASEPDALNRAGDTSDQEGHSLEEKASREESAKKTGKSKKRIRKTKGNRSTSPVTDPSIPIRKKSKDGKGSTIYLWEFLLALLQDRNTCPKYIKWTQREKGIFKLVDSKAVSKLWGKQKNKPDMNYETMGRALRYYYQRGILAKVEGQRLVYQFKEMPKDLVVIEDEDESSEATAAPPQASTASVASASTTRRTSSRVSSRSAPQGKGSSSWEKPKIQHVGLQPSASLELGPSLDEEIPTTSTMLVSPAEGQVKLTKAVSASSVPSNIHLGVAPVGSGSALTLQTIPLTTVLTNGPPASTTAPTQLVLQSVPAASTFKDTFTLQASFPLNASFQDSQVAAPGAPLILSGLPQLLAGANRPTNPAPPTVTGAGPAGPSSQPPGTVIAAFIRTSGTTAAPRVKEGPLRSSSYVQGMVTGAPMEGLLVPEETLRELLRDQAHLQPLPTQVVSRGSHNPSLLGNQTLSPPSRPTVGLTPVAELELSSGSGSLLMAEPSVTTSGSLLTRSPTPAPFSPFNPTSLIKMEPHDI
The target in another test is T2, ELK4 (Homo sapiens, UniProt P28324-2 1-405).
T2 sequence: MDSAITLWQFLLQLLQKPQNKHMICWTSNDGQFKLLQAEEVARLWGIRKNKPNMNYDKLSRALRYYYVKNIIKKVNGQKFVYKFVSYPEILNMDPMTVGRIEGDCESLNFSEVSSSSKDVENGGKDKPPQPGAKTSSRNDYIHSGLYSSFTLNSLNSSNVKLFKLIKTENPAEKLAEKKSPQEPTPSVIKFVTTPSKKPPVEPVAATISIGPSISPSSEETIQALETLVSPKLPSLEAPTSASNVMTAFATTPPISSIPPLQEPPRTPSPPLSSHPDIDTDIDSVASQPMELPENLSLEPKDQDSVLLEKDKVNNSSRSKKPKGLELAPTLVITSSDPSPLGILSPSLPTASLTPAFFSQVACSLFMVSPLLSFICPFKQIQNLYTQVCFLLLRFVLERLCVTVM
In outline: as §1

For another test, the target named is T3, ETV2 (Homo sapiens, UniProt O00321 1-342).
T3 sequence: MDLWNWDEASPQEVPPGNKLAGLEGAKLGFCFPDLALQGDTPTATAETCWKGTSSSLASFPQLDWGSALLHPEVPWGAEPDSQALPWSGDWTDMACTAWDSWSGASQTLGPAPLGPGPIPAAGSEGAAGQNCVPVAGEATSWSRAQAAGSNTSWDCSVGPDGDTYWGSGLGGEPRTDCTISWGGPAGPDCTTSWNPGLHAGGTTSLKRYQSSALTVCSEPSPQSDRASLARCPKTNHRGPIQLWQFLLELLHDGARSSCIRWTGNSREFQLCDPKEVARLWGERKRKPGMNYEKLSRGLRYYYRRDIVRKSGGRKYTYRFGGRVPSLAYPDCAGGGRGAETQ
In outline: as §1

A further test deals with T4, ERF (Homo sapiens, UniProt P50548 1-548).
T4 sequence: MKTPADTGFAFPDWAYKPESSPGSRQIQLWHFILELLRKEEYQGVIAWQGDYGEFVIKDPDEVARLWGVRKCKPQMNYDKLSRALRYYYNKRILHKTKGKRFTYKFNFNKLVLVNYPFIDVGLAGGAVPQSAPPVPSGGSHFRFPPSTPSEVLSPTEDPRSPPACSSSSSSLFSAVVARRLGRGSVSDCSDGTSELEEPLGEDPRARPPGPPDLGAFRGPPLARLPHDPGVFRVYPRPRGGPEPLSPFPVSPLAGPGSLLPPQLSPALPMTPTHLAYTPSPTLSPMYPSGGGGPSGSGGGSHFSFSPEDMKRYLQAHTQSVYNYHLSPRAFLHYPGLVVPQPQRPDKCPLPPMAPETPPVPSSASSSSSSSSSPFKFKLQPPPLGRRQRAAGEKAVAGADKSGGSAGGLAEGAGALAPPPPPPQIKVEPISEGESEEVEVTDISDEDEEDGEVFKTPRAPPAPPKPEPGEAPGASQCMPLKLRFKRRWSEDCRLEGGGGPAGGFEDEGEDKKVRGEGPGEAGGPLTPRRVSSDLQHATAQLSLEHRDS
Put shortly:
as §1

The target of another test is T5, ETS2 (Homo sapiens, UniProt P15036 1-469).
T5 sequence: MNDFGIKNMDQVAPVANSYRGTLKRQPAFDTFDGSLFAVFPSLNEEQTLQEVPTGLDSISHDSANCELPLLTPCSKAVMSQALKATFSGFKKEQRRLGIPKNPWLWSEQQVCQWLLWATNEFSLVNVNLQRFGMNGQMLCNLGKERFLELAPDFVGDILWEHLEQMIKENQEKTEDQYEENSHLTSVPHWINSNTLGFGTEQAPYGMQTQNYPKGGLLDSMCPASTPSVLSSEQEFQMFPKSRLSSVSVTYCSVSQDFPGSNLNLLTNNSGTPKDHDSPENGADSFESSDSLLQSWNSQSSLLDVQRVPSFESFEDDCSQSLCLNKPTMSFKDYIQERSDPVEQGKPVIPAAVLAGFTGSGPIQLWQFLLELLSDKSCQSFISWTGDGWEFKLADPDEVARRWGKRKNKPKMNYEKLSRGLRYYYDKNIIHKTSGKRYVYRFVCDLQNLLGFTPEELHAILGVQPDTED
In outline: as §1

For another test, the target named is T6, ETV3 (Homo sapiens, UniProt P41162-2 1-143).
T6 sequence: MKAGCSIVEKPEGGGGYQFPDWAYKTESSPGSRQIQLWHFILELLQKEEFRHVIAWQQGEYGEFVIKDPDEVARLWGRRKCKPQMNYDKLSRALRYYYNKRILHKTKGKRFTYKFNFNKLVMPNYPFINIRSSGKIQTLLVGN
Put shortly: as §1

A further test deals with ETV6 (Homo sapiens, UniProt P41212 1-452). Put shortly:
as §1

For another test, the target named is T7, GABPA (Homo sapiens, UniProt Q06546 1-454).
T7 sequence: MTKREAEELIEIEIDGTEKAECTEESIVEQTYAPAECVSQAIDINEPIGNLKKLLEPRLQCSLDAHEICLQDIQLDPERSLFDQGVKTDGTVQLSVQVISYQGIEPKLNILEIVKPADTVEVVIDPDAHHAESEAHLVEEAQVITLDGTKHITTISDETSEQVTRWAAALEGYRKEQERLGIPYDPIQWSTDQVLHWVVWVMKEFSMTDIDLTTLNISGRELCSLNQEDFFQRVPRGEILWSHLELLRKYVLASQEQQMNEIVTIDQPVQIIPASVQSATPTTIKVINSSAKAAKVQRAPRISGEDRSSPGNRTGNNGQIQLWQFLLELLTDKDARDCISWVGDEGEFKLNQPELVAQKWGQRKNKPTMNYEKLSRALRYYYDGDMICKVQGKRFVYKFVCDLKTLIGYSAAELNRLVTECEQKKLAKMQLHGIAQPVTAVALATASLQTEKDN
In outline: as §1

Another test deals with ELF1 (Homo sapiens, UniProt P32519 1-619). In outline: as §1
Sequence of ELF1 (P32519 whole entry): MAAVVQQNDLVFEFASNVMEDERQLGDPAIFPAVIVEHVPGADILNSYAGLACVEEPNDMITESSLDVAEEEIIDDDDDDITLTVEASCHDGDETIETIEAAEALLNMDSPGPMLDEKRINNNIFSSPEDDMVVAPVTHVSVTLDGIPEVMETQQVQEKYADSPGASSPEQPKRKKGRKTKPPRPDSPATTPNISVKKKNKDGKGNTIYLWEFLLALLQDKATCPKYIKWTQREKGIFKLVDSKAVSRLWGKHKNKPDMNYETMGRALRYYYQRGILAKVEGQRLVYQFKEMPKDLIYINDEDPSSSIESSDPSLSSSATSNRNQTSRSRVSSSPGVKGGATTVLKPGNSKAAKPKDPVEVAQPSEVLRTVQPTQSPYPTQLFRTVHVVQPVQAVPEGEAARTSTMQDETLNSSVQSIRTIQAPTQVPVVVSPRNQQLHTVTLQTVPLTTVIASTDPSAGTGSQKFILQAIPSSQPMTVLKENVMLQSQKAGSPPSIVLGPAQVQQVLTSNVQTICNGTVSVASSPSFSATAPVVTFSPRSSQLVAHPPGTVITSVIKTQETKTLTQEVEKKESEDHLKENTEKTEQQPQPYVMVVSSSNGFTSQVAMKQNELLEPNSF
A further test has as its target T8, EHF (Homo sapiens, UniProt Q9NZC4 1-300).
T8 sequence: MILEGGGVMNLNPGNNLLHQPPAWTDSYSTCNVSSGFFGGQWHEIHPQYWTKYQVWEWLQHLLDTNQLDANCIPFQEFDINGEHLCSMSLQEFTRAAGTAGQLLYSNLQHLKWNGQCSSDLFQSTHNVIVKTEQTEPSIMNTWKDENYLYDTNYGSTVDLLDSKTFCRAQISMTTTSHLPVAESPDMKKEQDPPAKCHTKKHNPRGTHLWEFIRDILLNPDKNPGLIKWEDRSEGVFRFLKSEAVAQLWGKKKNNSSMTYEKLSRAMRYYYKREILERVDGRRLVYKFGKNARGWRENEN
In outline: as §1

The next test addresses SPI1 (Homo sapiens, UniProt P17947 1-270). Put shortly:
as §1

Another test deals with T9, FEV (Homo sapiens, UniProt Q99581 1-238).
T9 sequence: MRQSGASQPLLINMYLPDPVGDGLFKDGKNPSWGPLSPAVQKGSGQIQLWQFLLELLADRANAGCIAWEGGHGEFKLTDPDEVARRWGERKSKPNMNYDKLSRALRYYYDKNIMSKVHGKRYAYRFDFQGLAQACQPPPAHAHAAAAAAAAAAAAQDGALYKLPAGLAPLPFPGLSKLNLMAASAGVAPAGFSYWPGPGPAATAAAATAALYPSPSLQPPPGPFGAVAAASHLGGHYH
Put shortly: as §1

The target of the next test is ETV1 (Homo sapiens, UniProt P50549 1-477). In outline:
as §1

The target of another test is T10, ETV3L (Homo sapiens, UniProt Q6ZN32 1-361).
T10 sequence: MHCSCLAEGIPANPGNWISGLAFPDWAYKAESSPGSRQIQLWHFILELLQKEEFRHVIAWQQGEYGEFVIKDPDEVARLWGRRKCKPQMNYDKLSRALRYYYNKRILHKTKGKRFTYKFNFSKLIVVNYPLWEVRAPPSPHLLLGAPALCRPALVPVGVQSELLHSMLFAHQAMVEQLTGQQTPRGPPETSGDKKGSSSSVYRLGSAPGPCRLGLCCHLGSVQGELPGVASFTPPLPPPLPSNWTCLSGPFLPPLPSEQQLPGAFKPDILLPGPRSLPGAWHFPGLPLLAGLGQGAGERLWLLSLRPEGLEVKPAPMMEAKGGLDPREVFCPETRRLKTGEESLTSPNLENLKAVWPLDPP
Put shortly:
as §1

Another test has as its target T11, SPDEF (Homo sapiens, UniProt O95238 1-335).
T11 sequence: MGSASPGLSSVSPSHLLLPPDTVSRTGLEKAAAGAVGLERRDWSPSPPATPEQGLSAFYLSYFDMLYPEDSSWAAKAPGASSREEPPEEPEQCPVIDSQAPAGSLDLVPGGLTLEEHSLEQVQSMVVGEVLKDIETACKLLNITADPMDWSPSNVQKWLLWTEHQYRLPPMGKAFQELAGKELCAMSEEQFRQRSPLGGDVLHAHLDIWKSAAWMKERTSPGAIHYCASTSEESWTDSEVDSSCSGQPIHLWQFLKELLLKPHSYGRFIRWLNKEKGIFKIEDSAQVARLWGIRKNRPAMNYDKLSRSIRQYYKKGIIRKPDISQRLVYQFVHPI
Put shortly:
as §1

The target in another test is T12, ETV7 (Homo sapiens, UniProt Q9Y603 1-341).
T12 sequence: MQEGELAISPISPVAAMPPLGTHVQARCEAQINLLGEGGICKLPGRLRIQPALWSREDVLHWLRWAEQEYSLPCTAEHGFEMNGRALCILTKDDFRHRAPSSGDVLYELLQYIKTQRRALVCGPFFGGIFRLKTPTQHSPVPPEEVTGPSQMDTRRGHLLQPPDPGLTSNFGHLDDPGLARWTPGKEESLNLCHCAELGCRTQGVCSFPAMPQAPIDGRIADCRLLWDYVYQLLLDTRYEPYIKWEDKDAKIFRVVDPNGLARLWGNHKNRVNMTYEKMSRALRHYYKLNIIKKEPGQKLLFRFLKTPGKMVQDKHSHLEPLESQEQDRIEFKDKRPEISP
Put shortly: as §1

Sequence of SPIB (Q01892 whole entry): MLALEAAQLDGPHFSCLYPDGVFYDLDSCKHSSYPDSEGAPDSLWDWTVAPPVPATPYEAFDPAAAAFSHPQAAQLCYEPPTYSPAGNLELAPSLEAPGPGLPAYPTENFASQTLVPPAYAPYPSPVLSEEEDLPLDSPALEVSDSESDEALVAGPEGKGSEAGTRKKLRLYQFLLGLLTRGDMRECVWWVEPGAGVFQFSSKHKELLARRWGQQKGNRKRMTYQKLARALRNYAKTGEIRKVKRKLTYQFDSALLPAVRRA
Sequence of ETV6 (P41212 whole entry): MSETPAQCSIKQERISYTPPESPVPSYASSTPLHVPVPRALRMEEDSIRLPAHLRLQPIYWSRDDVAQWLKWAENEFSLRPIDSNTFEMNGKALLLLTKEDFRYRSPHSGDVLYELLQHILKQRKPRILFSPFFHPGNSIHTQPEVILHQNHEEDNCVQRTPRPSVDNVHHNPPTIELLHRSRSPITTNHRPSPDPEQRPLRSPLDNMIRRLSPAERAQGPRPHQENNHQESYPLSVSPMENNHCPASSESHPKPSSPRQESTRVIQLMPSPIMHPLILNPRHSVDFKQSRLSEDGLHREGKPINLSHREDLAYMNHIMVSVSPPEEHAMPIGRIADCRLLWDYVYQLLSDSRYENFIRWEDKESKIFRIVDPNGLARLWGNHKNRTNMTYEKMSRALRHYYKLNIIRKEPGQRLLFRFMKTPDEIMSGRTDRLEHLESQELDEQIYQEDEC
Sequence of ETV1 (P50549 whole entry): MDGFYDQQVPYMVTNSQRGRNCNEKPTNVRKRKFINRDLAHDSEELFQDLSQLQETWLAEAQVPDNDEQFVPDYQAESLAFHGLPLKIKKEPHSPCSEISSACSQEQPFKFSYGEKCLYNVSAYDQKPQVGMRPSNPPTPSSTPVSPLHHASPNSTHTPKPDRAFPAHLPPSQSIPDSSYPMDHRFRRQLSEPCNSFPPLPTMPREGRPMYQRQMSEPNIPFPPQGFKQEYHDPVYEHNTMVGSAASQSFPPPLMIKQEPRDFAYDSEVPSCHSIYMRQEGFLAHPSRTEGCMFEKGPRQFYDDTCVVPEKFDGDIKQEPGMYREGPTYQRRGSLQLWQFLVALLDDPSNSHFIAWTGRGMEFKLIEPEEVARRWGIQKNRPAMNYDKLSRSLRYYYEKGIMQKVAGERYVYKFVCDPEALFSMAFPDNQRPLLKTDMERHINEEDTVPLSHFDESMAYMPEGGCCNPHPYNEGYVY

Take TGTGCG: the binding signal with ELK1 is 1.08 fold enrichment (6-mer frequency, TF over GST control); in the test with SPIB, 1.01 fold enrichment (6-mer frequency, TF over GST control); with ETV5 it was 1.04 fold enrichment (6-mer frequency, TF over GST control); in the test with ELF4, 1.01 fold enrichment (6-mer frequency, TF over GST control); with ELK4, 1.14 fold enrichment (6-mer frequency, TF over GST control); in the test with ETV2, 1.2 fold enrichment (6-mer frequency, TF over GST control). Also, the binding signal with ERF was 1.06 fold enrichment (6-mer frequency, TF over GST control); with ETS2 it was 1.05 fold enrichment (6-mer frequency, TF over GST control); with ETV3 it was 1.04 fold enrichment (6-mer frequency, TF over GST control); with ETV6, 1.06 fold enrichment (6-mer frequency, TF over GST control).

TTGTCA: the binding signal in the test with ELK1 was 1.04 fold enrichment (6-mer frequency, TF over GST control); in the test with GABPA, 1.08 fold enrichment (6-mer frequency, TF over GST control); with ELF1, 1.13 fold enrichment (6-mer frequency, TF over GST control); with EHF, 1.11 fold enrichment (6-mer frequency, TF over GST control); in the test with SPI1, 1.16 fold enrichment (6-mer frequency, TF over GST control); in the test with SPIB it was 1.21 fold enrichment (6-mer frequency, TF over GST control). For the same sequence, the binding signal with FEV is 1.06 fold enrichment (6-mer frequency, TF over GST control); with ETV5, 1.05 fold enrichment (6-mer frequency, TF over GST control); with ELF4 it was 1.14 fold enrichment (6-mer frequency, TF over GST control); in the test with ELK4 it was 1.21 fold enrichment (6-mer frequency, TF over GST control); with ETV2, 1.02 fold enrichment (6-mer frequency, TF over GST control); with ETV1, 1.15 fold enrichment (6-mer frequency, TF over GST control). Also, the binding signal is 1.3 fold enrichment (6-mer frequency, TF over GST control) with ERF; 1.17 fold enrichment (6-mer frequency, TF over GST control) with ETV3L; 1.11 fold enrichment (6-mer frequency, TF over GST control) with ETS2; 1.06 fold enrichment (6-mer frequency, TF over GST control) with SPDEF; 1.2 fold enrichment (6-mer frequency, TF over GST control) in the test with ETV7; 1.16 fold enrichment (6-mer frequency, TF over GST control) with ETV3. Also, in the test with ETV6, the binding signal is 1.07 fold enrichment (6-mer frequency, TF over GST control).
